Experimental data published in PubChem BioAssay (EPA / NIEHS).
Results filed as inconclusive are left out. Activity calls are given as the source filed them. The calls were made as follows, unless noted: active = hit-call score of the fitted dose curve at least 0.9, where 1 is the maximum; inactive = score below 0.9.

Key:
[1] = read-out: E-selectin (Homo sapiens) (UniProt P16581); assay: BSK_SAg_Eselectin: BioMAP Diversity Plus: SAg Assay for Eselectin Biomarker Activity (AID 2283091); details: primary human HUVEC with PBMC; actives raise or lower the signal
Method in brief: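 Endpoint values derive from bidirectional fitting relative to DMSO, using ELISA-measured E-selectin in a human vascular co-culture (umbilical vein endothelium plus PBMC) sampled 24 h after dosing.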

[2] = BSK_SAg_PBMCCytotoxicity: PBMC Cytotoxicity Assessment in the BioMAP Diversity Plus: SAg Assay (AID 2283093); details: primary human HUVEC with PBMC;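 also: PBMC viability measured as Alamar Blue reduction fluorescence at 546/580 nm; fitted both ways against DMSO so a hit may be loss or gain of signal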;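 as to AC50: PBMC superantigen activated with SEB plus TSST-1 one hour after compound addition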
Method in brief: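 Alamar Blue reduction (6 h, 546/580 nm) reports PBMC cytotoxicity after 90 h superantigen activation (SEB, TSST-1; 20 ng/mL final each) with 1 h compound pre-treatment. Gain or loss of signal fitted versus DMSO.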

[3] = read-out: Interleukin-8 (IL8), CXCL8 (gene 3576); assay: BSK_SAg_IL8: BioMAP Diversity Plus: SAg Assay for Interleukin-8 (IL8) Biomarker Activity (AID 2283094); details: primary human HUVEC with PBMC; actives raise or lower the signal
Method in brief: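 HUVEC/PBMC co-culture, 24 h post-dose; IL-8 by ELISA. Gain or loss of signal fitted bidirectionally vs DMSO baseline.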

[4] = BSK_SAg_Proliferation: Cell Proliferation Assessment in the BioMAP Diversity Plus: SAg Assay (AID 2283095); details: primary human HUVEC with PBMC;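 also: relative cell number as total protein by SRB absorbance in sub-confluent culture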
Method in brief: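 HUVEC/PBMC co-culture, 96-well. TCA-fixed (10%), 0.1% SRB stain, A560 at 96 h. Protein content used as viability readout; bidirectional fitting vs DMSO control.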

[5] = BSK_SAg_SRB: Viability Assessment in the BioMAP Diversity Plus: SAg Assay (AID 2283096); details: primary human HUVEC with PBMC;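 also: cells read one day after compound addition; hits may be either gain or loss of signal compared with DMSO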
Method in brief: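 This overt-cytotoxicity endpoint quantifies protein in human endothelial/PBMC co-cultures at 24 h using SRB absorbance (560 nm) after trichloroacetic acid fixation. Values reflect signal change from the DMSO negative control, fitted bidirectionally.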

[6] = molecular target: human CYP1A1, CYP1A1 (gene 1543) (UniProt P04798); assay: NVS_ADME_hCYP1A1: NovaScreen (NVS) CYP450-related Enzyme Activity (ADME) Assay for human CYP1A1 (AID 2283100; active = hit-call score of the fitted dose curve at least 0.9, where 1 is the maximum)
Method in brief: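 Inhibition of recombinant CYP1A1 turnover was assessed fluorometrically in a biochemical format 1 h after compound exposure. Testing began at 10 uM in duplicate and progressed to concentration series reaching 20 uM, with on-plate positive and negative controls.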

[7] = molecular target: human CYP1A2, CYP1A2 (gene 1544) (UniProt P05177); assay: NVS_ADME_hCYP1A2: NovaScreen (NVS) CYP450-related Enzyme Activity (ADME) Assay for human CYP1A2 (AID 2283102; active = hit-call score of the fitted dose curve at least 0.9, where 1 is the maximum;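 also: potency for inhibition since loss of fluorescence marks reduced CYP1A2 activity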)
Method in brief: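 Inhibition scored as decrease in fluorescent product versus acetonitrile negative control. Enzyme: insect-cell recombinant human CYP1A2, substrate-specific, cell-free. Reading at 0.5 h; 10 uM duplicate initial screen with positive and negative controls on every plate.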

[8] = molecular target: Cytochrome P450 2C18 (Homo sapiens) (UniProt P33260); assay: NVS_ADME_hCYP2C18: NovaScreen (NVS) CYP450-related Enzyme Activity (ADME) Assay for human CYP2C18 (AID 2283103)
Method in brief: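 Enzyme activity measured by fluorescence 0.5 h after compound addition, using recombinant CYP2C18 and a specific substrate. Actives from duplicate 10 uM screening were retested in concentration series (top 20 uM); acetonitrile served as negative baseline.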

[9] = molecular target: human CYP2J2, CYP2J2 (gene 1573) (UniProt P51589); assay: NVS_ADME_hCYP2J2: NovaScreen (NVS) CYP450-related Enzyme Activity (ADME) Assay for human CYP2J2 (AID 2283106; active = hit-call score of the fitted dose curve at least 0.9, where 1 is the maximum)
Method in brief: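 Chemicals were first tested at 10 uM in duplicate, and hits meeting criteria such as 30% inhibition were run in singleton concentration series with a 20 uM top concentration. Enzyme activity of recombinant CYP2J2 was measured by fluorescence after 1 h, relative to acetonitrile.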

[10] = molecular target: human CYP2D6, CYP2D6 (gene 1565) (UniProt P10635); assay: NVS_ADME_hCYP2D6: NovaScreen (NVS) CYP450-related Enzyme Activity (ADME) Assay for human CYP2D6 (AID 2283107; active = hit-call score of the fitted dose curve at least 0.9, where 1 is the maximum)
Method in brief: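 Biochemical fluorescence assay, insect-cell-derived enzyme. Read at 1 h; inhibition taken from loss of signal against acetonitrile. Screened at 10 uM in duplicate, with concentration series for actives.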

[11] = molecular target: human CYP2C9, CYP2C9 (gene 1559) (UniProt P11712); assay: NVS_ADME_hCYP2C9: NovaScreen (NVS) CYP450-related Enzyme Activity (ADME) Assay for human CYP2C9 (AID 2283108; active = hit-call score of the fitted dose curve at least 0.9, where 1 is the maximum)
Method in brief: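 Cell-free assay of recombinant human CYP2C9 produced in Sf9 cells, with enzyme activity read by fluorescence intensity 0.75 h after compound addition. Loss of signal versus an acetonitrile negative control indicates inhibition. Primary screen used 10 uM in duplicate; actives were retested in concentration series.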

[12] = molecular target: Cytochrome P450 2C19 (Homo sapiens) (UniProt P33261); assay: NVS_ADME_hCYP2C19: NovaScreen (NVS) CYP450-related Enzyme Activity (ADME) Assay for human CYP2C19 (AID 2283113; active = hit-call score of the fitted dose curve at least 0.9, where 1 is the maximum;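 as to AC50: potency for inhibition seen as loss of fluorescent signal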)
Method in brief: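 Biochemical CYP2C19 inhibition screen: insect-cell recombinant protein plus fluorescent substrate, 1 h, fluorescence intensity. Acetonitrile defined baseline activity. Single 10 uM concentration in duplicate, with concentration-response follow-up for actives.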

[13] = molecular target: human CYP19A1, CYP19A1 (gene 1588) (UniProt P11511); assay: NVS_ADME_hCYP19A1: NovaScreen (NVS) CYP450-related Enzyme Activity (ADME) Assay for human CYP19A1 (AID 2283098; active = hit-call score of the fitted dose curve at least 0.9, where 1 is the maximum)
Method in brief: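 Compounds were first screened at 10 uM in duplicate against purified enzyme, with a fluorogenic substrate and fluorescence intensity detection after 0.5 h. Inhibition appears as reduced signal against acetonitrile control.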

[14] = molecular target: human CYP2B6, CYP2B6 (gene 1555) (UniProt P20813); assay: NVS_ADME_hCYP2B6: NovaScreen (NVS) CYP450-related Enzyme Activity (ADME) Assay for human CYP2B6 (AID 2283101; active = hit-call score of the fitted dose curve at least 0.9, where 1 is the maximum)
Method in brief: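 Recombinant human CYP2B6 with fluorogenic substrate, read by fluorescence intensity 1 h after dosing. Primary screen in duplicate at 10 uM, actives followed in concentration series; signal loss relative to acetonitrile control.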

Measured: AC50

human CYP2C9, CYP2C9 (gene 1559), sequence (P11712 whole entry, looked up): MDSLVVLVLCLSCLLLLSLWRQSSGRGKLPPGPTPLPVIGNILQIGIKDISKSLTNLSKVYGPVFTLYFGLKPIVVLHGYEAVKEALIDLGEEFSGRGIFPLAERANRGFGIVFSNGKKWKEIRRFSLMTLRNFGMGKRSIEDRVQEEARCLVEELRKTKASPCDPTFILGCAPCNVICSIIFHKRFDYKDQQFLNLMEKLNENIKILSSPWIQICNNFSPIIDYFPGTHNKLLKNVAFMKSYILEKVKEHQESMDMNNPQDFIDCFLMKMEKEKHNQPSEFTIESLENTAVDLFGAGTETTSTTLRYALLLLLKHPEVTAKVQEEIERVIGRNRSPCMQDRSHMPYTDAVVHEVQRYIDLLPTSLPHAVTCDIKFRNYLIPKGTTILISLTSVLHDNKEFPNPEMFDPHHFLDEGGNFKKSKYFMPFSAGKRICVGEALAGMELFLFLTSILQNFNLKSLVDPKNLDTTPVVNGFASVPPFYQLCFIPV
human CYP2D6, CYP2D6 (gene 1565), sequence (P10635 whole entry, looked up): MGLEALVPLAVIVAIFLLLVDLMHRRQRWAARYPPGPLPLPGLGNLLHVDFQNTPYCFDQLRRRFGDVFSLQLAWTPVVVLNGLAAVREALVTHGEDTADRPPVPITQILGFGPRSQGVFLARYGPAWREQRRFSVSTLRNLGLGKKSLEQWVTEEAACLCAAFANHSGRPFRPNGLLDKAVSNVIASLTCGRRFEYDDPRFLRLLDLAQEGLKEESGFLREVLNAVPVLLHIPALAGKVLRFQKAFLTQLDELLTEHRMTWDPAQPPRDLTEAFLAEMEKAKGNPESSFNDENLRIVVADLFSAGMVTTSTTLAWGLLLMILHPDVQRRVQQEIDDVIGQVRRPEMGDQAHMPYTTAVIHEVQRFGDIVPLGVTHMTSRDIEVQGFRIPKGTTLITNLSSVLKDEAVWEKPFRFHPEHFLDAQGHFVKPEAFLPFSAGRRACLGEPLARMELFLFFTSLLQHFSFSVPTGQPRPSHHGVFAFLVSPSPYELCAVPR
E-selectin (Homo sapiens), sequence (P16581 whole entry, looked up): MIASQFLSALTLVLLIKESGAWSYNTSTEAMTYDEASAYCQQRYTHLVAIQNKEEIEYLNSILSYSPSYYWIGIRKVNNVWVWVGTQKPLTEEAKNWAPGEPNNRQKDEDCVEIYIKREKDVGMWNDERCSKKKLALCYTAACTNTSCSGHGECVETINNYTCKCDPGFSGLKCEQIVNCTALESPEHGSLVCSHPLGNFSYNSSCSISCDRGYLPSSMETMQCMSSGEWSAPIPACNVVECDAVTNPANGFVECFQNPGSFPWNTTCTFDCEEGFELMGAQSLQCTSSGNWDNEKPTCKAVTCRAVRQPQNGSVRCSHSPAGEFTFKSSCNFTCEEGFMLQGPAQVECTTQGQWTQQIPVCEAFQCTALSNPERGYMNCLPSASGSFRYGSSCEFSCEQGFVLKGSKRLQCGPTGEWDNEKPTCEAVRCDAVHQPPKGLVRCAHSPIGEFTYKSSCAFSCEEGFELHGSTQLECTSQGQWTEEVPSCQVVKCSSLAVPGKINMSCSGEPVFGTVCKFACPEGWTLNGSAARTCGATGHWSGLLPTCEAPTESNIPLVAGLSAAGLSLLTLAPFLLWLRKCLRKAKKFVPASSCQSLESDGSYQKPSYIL
Cytochrome P450 2C18 (Homo sapiens), sequence (P33260 whole entry, looked up): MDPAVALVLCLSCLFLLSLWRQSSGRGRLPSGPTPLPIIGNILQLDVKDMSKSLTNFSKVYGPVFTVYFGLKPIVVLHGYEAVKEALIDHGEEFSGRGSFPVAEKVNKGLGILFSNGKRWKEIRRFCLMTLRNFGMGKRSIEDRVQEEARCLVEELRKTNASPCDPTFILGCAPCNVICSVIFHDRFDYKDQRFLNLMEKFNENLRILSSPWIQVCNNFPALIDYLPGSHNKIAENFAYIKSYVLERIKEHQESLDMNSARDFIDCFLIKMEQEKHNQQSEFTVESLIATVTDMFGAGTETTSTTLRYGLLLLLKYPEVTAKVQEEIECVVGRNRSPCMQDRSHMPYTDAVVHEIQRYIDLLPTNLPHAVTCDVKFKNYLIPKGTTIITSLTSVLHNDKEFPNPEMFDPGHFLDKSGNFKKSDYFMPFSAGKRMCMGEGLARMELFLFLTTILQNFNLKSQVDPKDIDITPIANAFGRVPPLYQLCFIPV
human CYP19A1, CYP19A1 (gene 1588), sequence (P11511 whole entry, looked up): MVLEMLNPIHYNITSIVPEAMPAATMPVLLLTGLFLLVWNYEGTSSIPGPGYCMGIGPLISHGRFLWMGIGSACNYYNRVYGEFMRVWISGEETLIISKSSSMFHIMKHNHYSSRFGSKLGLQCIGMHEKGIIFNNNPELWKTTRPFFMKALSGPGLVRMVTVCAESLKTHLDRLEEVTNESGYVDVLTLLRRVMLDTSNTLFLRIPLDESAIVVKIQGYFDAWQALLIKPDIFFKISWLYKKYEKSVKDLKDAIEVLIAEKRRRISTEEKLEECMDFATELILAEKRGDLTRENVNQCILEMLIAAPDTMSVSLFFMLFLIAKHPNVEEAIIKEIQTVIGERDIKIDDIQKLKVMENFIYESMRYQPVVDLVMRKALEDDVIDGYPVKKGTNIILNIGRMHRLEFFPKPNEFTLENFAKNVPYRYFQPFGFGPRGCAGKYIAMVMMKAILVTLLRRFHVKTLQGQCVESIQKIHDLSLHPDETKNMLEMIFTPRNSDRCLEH
human CYP1A2, CYP1A2 (gene 1544), sequence (P05177 whole entry, looked up): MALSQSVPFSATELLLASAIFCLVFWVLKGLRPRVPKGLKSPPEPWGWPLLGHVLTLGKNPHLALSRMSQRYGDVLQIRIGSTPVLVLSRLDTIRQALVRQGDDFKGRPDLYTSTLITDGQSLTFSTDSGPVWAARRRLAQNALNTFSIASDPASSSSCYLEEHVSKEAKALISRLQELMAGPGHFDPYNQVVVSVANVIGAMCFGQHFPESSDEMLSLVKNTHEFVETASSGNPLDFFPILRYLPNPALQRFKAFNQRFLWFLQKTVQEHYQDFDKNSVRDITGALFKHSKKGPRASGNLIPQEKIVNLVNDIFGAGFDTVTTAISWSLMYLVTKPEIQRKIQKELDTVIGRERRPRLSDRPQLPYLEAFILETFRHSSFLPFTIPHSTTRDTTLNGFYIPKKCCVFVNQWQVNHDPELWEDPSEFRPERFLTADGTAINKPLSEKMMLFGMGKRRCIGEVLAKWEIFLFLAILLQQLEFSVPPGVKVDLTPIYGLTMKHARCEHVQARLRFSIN
human CYP1A1, CYP1A1 (gene 1543), sequence (P04798 whole entry, looked up): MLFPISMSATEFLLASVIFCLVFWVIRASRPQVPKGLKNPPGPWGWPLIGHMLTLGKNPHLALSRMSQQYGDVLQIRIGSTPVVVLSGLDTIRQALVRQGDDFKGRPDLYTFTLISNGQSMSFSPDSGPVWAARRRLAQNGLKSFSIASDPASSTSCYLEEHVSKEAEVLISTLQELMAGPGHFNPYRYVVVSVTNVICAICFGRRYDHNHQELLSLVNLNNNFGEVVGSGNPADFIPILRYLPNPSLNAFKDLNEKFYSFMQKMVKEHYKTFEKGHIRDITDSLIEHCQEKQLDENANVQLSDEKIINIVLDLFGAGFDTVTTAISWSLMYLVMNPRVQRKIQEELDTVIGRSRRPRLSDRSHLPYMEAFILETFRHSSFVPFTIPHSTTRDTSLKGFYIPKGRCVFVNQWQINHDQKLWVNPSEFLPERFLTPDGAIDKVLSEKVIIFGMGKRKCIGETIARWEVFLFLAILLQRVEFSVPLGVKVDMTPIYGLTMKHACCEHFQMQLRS
human CYP2B6, CYP2B6 (gene 1555), sequence (P20813 whole entry, looked up): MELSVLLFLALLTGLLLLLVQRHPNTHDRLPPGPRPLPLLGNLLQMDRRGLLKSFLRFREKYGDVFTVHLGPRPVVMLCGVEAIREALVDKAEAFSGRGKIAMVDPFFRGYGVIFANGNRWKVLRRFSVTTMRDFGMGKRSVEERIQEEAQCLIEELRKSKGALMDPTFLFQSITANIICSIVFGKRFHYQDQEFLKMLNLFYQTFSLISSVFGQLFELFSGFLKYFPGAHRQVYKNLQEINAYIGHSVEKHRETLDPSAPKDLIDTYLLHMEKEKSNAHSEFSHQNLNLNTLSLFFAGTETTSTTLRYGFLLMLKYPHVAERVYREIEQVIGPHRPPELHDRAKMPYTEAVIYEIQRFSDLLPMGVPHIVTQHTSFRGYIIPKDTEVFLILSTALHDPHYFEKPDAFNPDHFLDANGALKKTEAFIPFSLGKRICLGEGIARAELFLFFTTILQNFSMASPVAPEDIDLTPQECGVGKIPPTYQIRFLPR
human CYP2J2, CYP2J2 (gene 1573), sequence (P51589 whole entry, looked up): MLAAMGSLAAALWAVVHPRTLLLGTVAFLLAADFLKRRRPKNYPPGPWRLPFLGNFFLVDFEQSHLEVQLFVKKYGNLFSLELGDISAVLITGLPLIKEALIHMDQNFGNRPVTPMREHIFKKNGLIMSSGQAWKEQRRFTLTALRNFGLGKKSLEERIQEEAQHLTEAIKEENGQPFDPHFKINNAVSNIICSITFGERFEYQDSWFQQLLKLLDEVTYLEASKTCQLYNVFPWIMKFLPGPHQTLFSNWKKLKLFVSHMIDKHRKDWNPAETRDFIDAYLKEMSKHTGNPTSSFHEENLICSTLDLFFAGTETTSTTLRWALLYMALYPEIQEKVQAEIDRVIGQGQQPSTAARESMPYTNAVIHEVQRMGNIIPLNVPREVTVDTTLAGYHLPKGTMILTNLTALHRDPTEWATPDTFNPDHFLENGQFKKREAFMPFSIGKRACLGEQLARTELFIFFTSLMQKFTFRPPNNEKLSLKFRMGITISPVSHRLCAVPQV

COc1ccc(-c2ccccc2)cc1NNC(=O)OC(C)C
active: [6] 0.597 µM | [7] 0.956 µM | [8] 0.684 µM | [9] 0.407 µM | [11] 1.07 µM | [12] 0.447 µM
inactive: [1] | [2] | [3] | [4] | [5] | [10]

CC1(C)C(C(=O)OC(C#N)c2cccc(Oc3ccccc3)c2)C1(C)C (stereo not given)
active: [1] 13.1 µM | [3] 26.8 µM | [4] 15.3 µM | [5] 7.56 µM | [12] 13.8 µM
inactive: [2] | [11]

CCOc1nc(C(Cl)(Cl)Cl)ns1
inactive: [2] | [3] | [4] | [5]
active: [1] 13.3 µM

O=P(O)(O)CCCl
inactive: [1] | [2] | [3] | [4] | [5]

CN=C=S
inactive: [2] | [5] | [13]
active: [1] 12 µM | [3] 11.7 µM | [4] 13.7 µM

CC(C)N1C(=O)N(c2ccccc2)CSC1=NC(C)(C)C
active: [1] 27.3 µM | [2] 32.2 µM | [3] 26.3 µM | [4] 27.4 µM | [8] 8.79 µM

CCOC(=O)C(C)OC(=O)c1cc(Oc2ccc(C(F)(F)F)cc2Cl)ccc1[N+](=O)[O-] (stereo not given)
inactive: [2] | [3] | [13] | [10]
active: [1] 10 µM | [4] 30.9 µM | [12] 4.01 µM

O=C1C2CC=CCC2C(=O)N1SC(Cl)(Cl)Cl (stereo not given)
inactive: [13]
active: [1] 26.2 µM | [2] 32.6 µM | [3] 25.3 µM | [4] 28.7 µM | [7] 6.89 µM | [11] 10 µM | [12] 16 µM

Nc1c(Cl)c(Cl)nc(C(=O)O)c1Cl
inactive: [1] | [2] | [3] | [4] | [5]

COC(=O)NC(=S)Nc1ccccc1NC(=S)NC(=O)OC
active: [1] 15.1 µM | [2] 14 µM | [3] 25.1 µM | [4] 19.2 µM | [12] 10 µM

COP(=O)(OC)O/C(C)=C/C(=O)N(C)C
inactive: [1] | [2] | [3] | [4] | [12]

Nc1cnn(-c2ccccc2)c(=O)c1Cl
inactive: [1] | [2] | [3] | [4] | [5]

CCC(C)n1c(=O)[nH]c(C)c(Br)c1=O (stereo not given)
inactive: [1] | [2] | [3] | [4] | [12]

C=CCOC(=O)C(C)(C)OC(=O)c1cc(-n2c(=O)cc(C(F)(F)F)n(C)c2=O)ccc1Cl
inactive: [2] | [3] | [4]
active: [1] 31.1 µM

CCN(CC)C(=O)C(C)Oc1cccc2ccccc12 (stereo not given)
inactive: [2] | [3] | [4] | [13]
active: [1] 1.06 µM | [14] 5.79 µM | [8] 10.8 µM | [11] 4.54 µM | [12] 1.15 µM

CC(C)C1(C)N=C(c2ncccc2C(=O)O)NC1=O (stereo not given)
inactive: [1] | [2] | [3] | [4] | [11]

CSC(=O)c1c(C(F)F)nc(C(F)(F)F)c(C(=O)SC)c1CC(C)C
active: [1] 13.1 µM | [2] 27.6 µM | [3] 12.7 µM | [4] 28.6 µM | [5] 14.6 µM | [7] 3.3 µM | [10] 6.58 µM | [12] 7.01 µM

CNC(=O)Oc1cccc2ccccc12
inactive: [1] | [3] | [5] | [13]
active: [2] 15.9 µM | [4] 22.4 µM | [7] 5.35 µM

Cc1c(COC(=O)[C@@H]2[C@H](/C=C(\Cl)C(F)(F)F)C2(C)C)cccc1-c1ccccc1
inactive: [2] | [13]
active: [1] 10.3 µM | [3] 9.35 µM | [4] 14.1 µM | [5] 9.26 µM | [12] 12.9 µM

O=C(Nc1ccccc1-c1ccc(Cl)cc1)c1cccnc1Cl
inactive: [1] | [2] | [3] | [4]
active: [12] 0.661 µM
